Here are results for 14 compounds from PubChem BioAssay.

Each structure is given as a SMILES string. For part of these data: Results with a measured potency or affinity are listed apart. Calls of active or inactive are those of the source.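 The calls were made as follows, unless noted: active = fitted half-maximal concentration within the tested dose range, moderate curve steepness, a statistically real signal drop, and little compound fluorescence or tag-binding interference; inactive = the rest.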

Test [1] has as its target Cell division control protein 42 homolog (Homo sapiens) (UniProt P60953). Put plainly: activated mutant Cdc42 GTP-binding inhibitors, dose response, biochemical, multiplex bead flow cytometry, Bodipy-FL-GTP (AID 1333).
Test [2] shares this target. The experiment in a line: wildtype Cdc42 GTP-binding inhibitors, dose response, biochemical, multiplex bead flow cytometry, Bodipy-FL-GTP (AID 1334;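 active = fitted half-maximal concentration within the tested range, moderate curve steepness, significant signal drop, and little compound fluorescence or bead-linkage interference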). The conditions noted are these: bead-based flow cytometry, Bodipy-FL-GTP binding to GST-Cdc42; at 100 µM (top of the series) unless noted. A general note: A flow cytometer gives signals particle by particle.
Test [3] addresses GTPase HRas (Homo sapiens) (UniProt P01112). The experiment in a line: inhibitors of GTP binding to wildtype Ras, dose response, biochemical, multiplex bead flow cytometry (AID 1335;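 active = fitted half-maximal concentration within 10 nM to 100 µM, steepness 0.5 to 2, significant signal drop, low assay interference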). The conditions noted are these: bead-based flow cytometry, Bodipy-GTP binding to GST-Ras; at 100 µM (top of the series) unless noted.
In test [4] the test system is Ras-related protein Rab-7a (dog), GTP binding. Put plainly: Rab7 GTP binding inhibitors, potency, dose response, biochemical, wildtype, multiplex bead flow cytometry (AID 1336; call rule not given here).
In test [5] the target is Ras-related C3 botulinum toxin substrate 1 (Homo sapiens) (UniProt P63000). The experiment in a line: wildtype Rac1 GTP binding inhibitors, dose response, biochemical, multiplex bead flow cytometry (AID 1340;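 active = dose curve with midpoint inside tested range, moderate steepness, plateau gap beyond fit error, low compound glow and bead-link interference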). The conditions noted are these: GST-Rac1 beads, Bodipy-FL-GTP binding; at 100 µM (top of the series) unless noted.
Test [6] deals with GTPase HRas (Homo sapiens) (UniProt P01112). The experiment in a line: activated Ras mutant GTP binding inhibitors, dose response, biochemical, multiplex bead flow cytometry (AID 1341;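 active = dose-response curve with midpoint inside the tested range, moderate steepness, significant amplitude and little compound fluorescence or bead-attachment interference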;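 also: GST-tagged constitutively activated Ras mutant immobilized on beads and multiplexed with other GTPases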).
GTPase HRas (Homo sapiens), sequence (P01112 whole entry, looked up): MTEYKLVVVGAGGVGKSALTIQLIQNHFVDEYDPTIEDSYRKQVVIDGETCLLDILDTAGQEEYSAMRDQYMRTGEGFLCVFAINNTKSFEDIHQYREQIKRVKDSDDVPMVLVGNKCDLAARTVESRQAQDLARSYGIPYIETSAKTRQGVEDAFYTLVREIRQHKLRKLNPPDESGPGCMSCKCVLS

Cell division control protein 42 homolog (Homo sapiens), sequence (P60953 whole entry, looked up): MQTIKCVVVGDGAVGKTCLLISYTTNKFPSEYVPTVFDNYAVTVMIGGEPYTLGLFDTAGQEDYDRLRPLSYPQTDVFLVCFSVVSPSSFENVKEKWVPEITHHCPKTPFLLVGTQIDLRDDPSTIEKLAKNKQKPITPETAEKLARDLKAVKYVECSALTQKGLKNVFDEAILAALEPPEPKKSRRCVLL

On to `O=C(O)c1ccc(CSCc2cccc(Cl)c2)o1`, for which the compound was classed as inactive in test [1], in test [4] and in test [6]. For the same compound, the fluorescence, percent of control (lower = inhibition) in test [2] came out at 57.3%. The GTP binding, percent of control in test [3] stood at 81.4%. In addition, the GTP binding signal, raw median fluorescence (lower = inhibition) (MCF (arbitrary fluorescence units)) in test [5] turned out to be 30.1.

On to `O=C(C[n+]1cccc2ccccc21)c1ccc(NC(=O)c2ccccc2)cc1`, for which the result in test [1], in test [4] and in test [6] was inactive. For the same compound, the fluorescence, percent of control (lower = inhibition) in test [2] was found to be 75.8%. For the same compound, the GTP binding, percent of control in test [3] came to 123%. Further, the GTP binding signal, raw median fluorescence (lower = inhibition) (MCF (arbitrary fluorescence units)) in test [5] stood at 332.

Take `O=C(N/N=C/c1c(O)n(Cc2ccccc2)c(=O)c2ccccc12)c1cccnc1`: the call in test [1], in test [4] and in test [6] was inactive. Also, the fluorescence, percent of control (lower = inhibition) in test [2] stood at 18.5%. The GTP binding, percent of control in test [3] turned out to be 75.7%. The same compound gave a GTP binding signal, raw median fluorescence (lower = inhibition) (MCF (arbitrary fluorescence units)) in test [5] of 87.

Turning to `CCOC(=O)c1c(C)[nH]c(C)c1C(=O)COc1ncnc2cc([N+](=O)[O-])ccc12`, the outcome in test [1], in test [4] and in test [6] was inactive. Also, the fluorescence, percent of control (lower = inhibition) in test [2] was determined as 33.9%. The GTP binding, percent of control in test [3] amounted to 76.2%. Moreover, the GTP binding signal, raw median fluorescence (lower = inhibition) (MCF (arbitrary fluorescence units)) in test [5] was found to be 186.

For the compound `Cc1c2cc(O)c(=O)cc-2oc2cc(O)c(O)cc12`, the compound was called inactive in test [1], in test [4] and in test [6]. In test [2], the fluorescence, percent of control (lower = inhibition) worked out at 5290%. For the same compound, the GTP binding, percent of control in test [3] was determined as 5530%. Further, in test [5], the GTP binding signal, raw median fluorescence (lower = inhibition) (MCF (arbitrary fluorescence units)) amounted to 5510.

As to `Cc1ccc(-n2c3nc(=O)[nH]c(=O)c-3cc3cc([N+](=O)[O-])ccc32)cc1`, the call in test [1], in test [4] and in test [6] was inactive. The fluorescence, percent of control (lower = inhibition) in test [2] was 34.4%. Also, the GTP binding, percent of control in test [3] was 71%. The same compound yielded a GTP binding signal, raw median fluorescence (lower = inhibition) (MCF (arbitrary fluorescence units)) in test [5] of 103.

Regarding `CCc1nnc(NS(=O)(=O)c2ccc(Nc3ccc4nonc4c3[N+](=O)[O-])cc2)s1`, the compound was called inactive in test [1], in test [4] and in test [6]. Further, the fluorescence, percent of control (lower = inhibition) in test [2] came out at 26.3%. This compound also displayed a GTP binding, percent of control in test [3] of 65.4%. Further, the GTP binding signal, raw median fluorescence (lower = inhibition) (MCF (arbitrary fluorescence units)) in test [5] is 147.

With `O=C(Nc1cccc(Cl)c1)N1CCN(c2ncccn2)CC1`, the call in test [1], in test [4] and in test [6] was inactive. For the same compound, in test [2], the fluorescence, percent of control (lower = inhibition) came to 47.5%. In test [3], this compound yielded a GTP binding, percent of control of 60.6%. The compound also gave a GTP binding signal, raw median fluorescence (lower = inhibition) (MCF (arbitrary fluorescence units)) in test [5] of 201.

`Cc1cc2ccccn2c1C(=O)c1cc([N+](=O)[O-])cc([N+](=O)[O-])c1`: the call in test [1], in test [4] and in test [6] was inactive. Moreover, the fluorescence, percent of control (lower = inhibition) in test [2] turned out to be 37.4%. In test [3], this compound showed a GTP binding, percent of control of 85.6%. The same compound came in with a GTP binding signal, raw median fluorescence (lower = inhibition) (MCF (arbitrary fluorescence units)) in test [5] of 270.

As to `COc1ccccc1OCCn1cc(C(=O)O)c2ccc(Cl)cc21`, the outcome in test [1], in test [4] and in test [6] was inactive. The fluorescence, percent of control (lower = inhibition) in test [2] was 57%. In addition, in test [3], the GTP binding, percent of control stood at 201%. The same compound showed a GTP binding signal, raw median fluorescence (lower = inhibition) (MCF (arbitrary fluorescence units)) in test [5] of 61.4.

As for `O=C(CN1C(=O)C2C3c4ccccc4C(c4ccccc43)C2C1=O)Nc1cccc(C(=O)O)c1` (centres undefined), the result in test [1], in test [4] and in test [6] was inactive. In addition, the fluorescence, percent of control (lower = inhibition) in test [2] turned out to be 46.1%. In test [3], the GTP binding, percent of control came to 58.8%. In test [5], the GTP binding signal, raw median fluorescence (lower = inhibition) (MCF (arbitrary fluorescence units)) is 165.

As to `O=C(N/N=C/c1ccc2nccnc2c1)c1cccc([N+](=O)[O-])c1`, the outcome in test [1], in test [4] and in test [6] was inactive. Also, the fluorescence, percent of control (lower = inhibition) in test [2] was determined as 42.7%. For the same compound, in test [3], the GTP binding, percent of control was determined as 86.9%. The compound also returned a GTP binding signal, raw median fluorescence (lower = inhibition) (MCF (arbitrary fluorescence units)) in test [5] of 203.

For `O=C(O)c1ccc(NS(=O)(=O)c2ccc3c(c2)C(=O)c2ccccc2C3=O)cc1`, the result in test [1], in test [4] and in test [6] was inactive. In test [2], the fluorescence, percent of control (lower = inhibition) stood at 28.6%. In test [3], this compound displayed a GTP binding, percent of control of 69%. The same compound had a GTP binding signal, raw median fluorescence (lower = inhibition) (MCF (arbitrary fluorescence units)) in test [5] of 118.

On to `CCNC(=O)c1cc2c(=O)n3cccc(C)c3nc2n(CCc2ccccc2)c1=N`, for which the result in test [1], in test [4] and in test [6] was inactive. The fluorescence, percent of control (lower = inhibition) in test [2] was 74%. In test [3], this compound registered a GTP binding, percent of control of 113%. The compound further showed a GTP binding signal, raw median fluorescence (lower = inhibition) (MCF (arbitrary fluorescence units)) in test [5] of 126.
